In the library only some 6.2% were active in any assay of this set; here they are far more common.
Marburg entry inh = Marburg virus entry inhibition | Marburg virus pseudotyped entry inhibition, cell reporter | Potency, µM (highest dose often 37.8 µM), for inactives: at the top dose activity change, negative = inhibition, actives largely listed as inhibitors | 1.8% of 300,000 active; calls by dose curve; tested in HEK293 cells; further: potency means the concentration at half of the fitted maximal effect
FMDV inh = blocks foot and mouth disease virus; FMDV antiviral cell-based qHTS; Potency, µM (doses to about 57.9 µM), for inactives: at the top dose activity change, negative = inhibition, most hits filed as inhibitors; 1.2% of 410,000 active; calls by dose curve; tested in HEK293T cells; further: read-out not given here; potency means the concentration at half of the fitted maximal effect; nearly all actives have a fitted effect of over 45% in size
LASV entry inh = blocks Lassa virus binding to or entry into cells. Lassa virus pseudotype entry inhibition, cell reporter. Potency, µM (doses to about 37.9 µM), for inactives: at the highest dose activity change, negative = inhibition, actives largely listed as inhibitors. 1.2% of 300,000 active; calls by dose curve; tested in HEK293 cells; further: potency means the concentration at half of the fitted maximal effect; nearly all actives have a fitted effect of over 50% in size
HCMV inh = blocks human cytomegalovirus replication. activity change, negative = inhibition, % at 57.5 µM. AID 1259415. HFF cells, HCMV-luciferase reporter, 72 h; hits give low values. 4.5% of 410,000 active; in the data active means activity change below about -60%; inconclusive means no clear call, values can overlap the other calls; inactive means above about -39%
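Two-dose cell screen: HFF monolayers treated with compounds and infected with luciferase-expressing HCMV at 1 PFU/cell, 72 h at 37C, then lysed for luciferase measurement.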
The depositor's hits bear a star; [ ] = remark or other dose. On the % scale 0 is the no-effect control and ±100 the full control effect.

How did CC(=O)Nc1cccc(NC(=O)COc2ccc3c(c2)CCC3)c1 do in these assays?
FMDV inh: -3%; HCMV inh: -9

What do the screens show for `O=C1/C(=C/c2ccc(Br)cc2)Oc2cc(O)ccc21`?
Marburg entry inh: inconclusive; FMDV inh: 13%; LASV entry inh: 20%[46.1 µM]; HCMV inh: 0

How did Cc1ccc(NC(=O)C2CCN(c3ncnc4c3nc3n4CCCCC3)CC2)nc1 do in these assays?
FMDV inh: inconclusive; HCMV inh: -91*

Results for CC(Oc1ccc2c(-c3ccccc3)cc(=O)oc2c1)C(=O)NC(Cc1c[nH]c2ccc(O)cc12)C(=O)O (centres undefined) ?
FMDV inh: 6%; HCMV inh: -77*

What do the screens show for `COc1cc(OC)cc(C(=O)N[C@H](C(=O)N2CCc3ccccc32)C(C)C)c1`?
Marburg entry inh: inconclusive; FMDV inh: -10%; LASV entry inh: -18%; HCMV inh: -19

Results for CCCCCCN1C[C@H](n2cc(-c3ccc(F)cc3)nn2)[C@@H](O)C[C@@H]1c1ccc(C)cc1 ?
FMDV inh: -22%; HCMV inh: -81*

Results for CCCCn1c(N)c(N(CCOC)C(=O)c2cc(S(=O)(=O)N3CCOCC3)ccc2Cl)c(=O)[nH]c1=O ?
Marburg entry inh: 0%; FMDV inh: -10%; HCMV inh: 0

Results for CCOC(=S)SCC(=O)Nc1ncc(C)s1 ?
Marburg entry inh: inconclusive; FMDV inh: 25µM*; LASV entry inh: 7%; HCMV inh: 0

Results for CCN(CC)c1ccc(/C=N/NC(=O)c2cccc(S(=O)(=O)Nc3ccccc3OC)c2)c(O)c1 ?
Marburg entry inh: 5.6µM*; FMDV inh: -1%; LASV entry inh: 0.32µM*; HCMV inh: -103*

How did C[N+]1(C)CC2=Cc3ccccc3CC2C1 (centres undefined) do in these assays?
Marburg entry inh: 6%[46.1 µM]; FMDV inh: 0%; LASV entry inh: 6%[46.1 µM]; HCMV inh: inconclusive

What do the screens show for `COc1ccccc1NS(=O)(=O)c1ccc(N/N=C/C=C/c2ccccc2[N+](=O)[O-])c([N+](=O)[O-])c1`?
Marburg entry inh: -18%; FMDV inh: 6%; LASV entry inh: 20%; HCMV inh: -28

Results for Cc1ccc(NC(=O)c2ccc(Nc3ccccc3F)nc2)cc1 ?
Marburg entry inh: 42%; FMDV inh: 38%; LASV entry inh: -1%; HCMV inh: 6

How did CCOC(=O)N1CCN(S(=O)(=O)c2ccc(C(=O)N(CCN(C)C)c3nc4ccc(Cl)cc4s3)cc2)CC1 do in these assays?
FMDV inh: 9%; HCMV inh: -25

What do the screens show for `CCOc1cc2[nH]c(=O)n(CCCCC(=O)N3CCCCCC3)c(=O)c2cc1OCC`?
Marburg entry inh: 8%; FMDV inh: -20%; LASV entry inh: inconclusive; HCMV inh: -104*

How did CCN1CCN(C(=O)Cn2ncc3c4ccccc4n(Cc4c(C)cc(C)cc4C)c3c2=O)CC1 do in these assays?
Marburg entry inh: inconclusive; FMDV inh: 0%; LASV entry inh: -25%[46.1 µM]; HCMV inh: -60*

What do the screens show for `CC(=O)Nc1ccc2c(c1)nc1n2CCN(C2CCCCC2)C1`?
Marburg entry inh: inconclusive; FMDV inh: 47%; LASV entry inh: -2%; HCMV inh: -14

Results for Cn1c(=O)c2cc(NC(=O)NCCc3ccccc3)ccc2n1Cc1ccccc1 ?
FMDV inh: 6%; HCMV inh: -18

How did COc1ccc(CNc2nc3ccccc3n2Cc2ccc(Cl)cc2)cc1OC do in these assays?
Marburg entry inh: 11µM*; FMDV inh: -11%; LASV entry inh: inconclusive; HCMV inh: -33

Results for O=C(CCCN1C(=O)/C(=C/c2ccccc2OC(F)F)SC1=S)Nc1cccnc1 ?
Marburg entry inh: inconclusive; FMDV inh: inconclusive; LASV entry inh: inconclusive; HCMV inh: -65*

Results for COc1ccc(N2C(=O)/C(=C/c3ccc(OC)c(OC)c3)C(=O)NC2=S)cc1 ?
FMDV inh: -16%; HCMV inh: 6

What do the screens show for `O=C(C1CCN(Cc2cccs2)CC1)N1CCN(Cc2ccc3c(c2)OCO3)CC1`?
Marburg entry inh: inconclusive; FMDV inh: -21%; LASV entry inh: 0%; HCMV inh: -104*

Results for COc1ccc(C(=O)NCc2nnc(SCC(=O)Nc3nnc(C)s3)o2)cc1OC ?
FMDV inh: -17%; HCMV inh: 37

What do the screens show for `COc1ccc(N2CC3=C(C2=O)C(c2ccc(Br)cc2)NC(=O)N3C)cc1` (centres undefined)?
Marburg entry inh: -35%[46.1 µM]; FMDV inh: -30%; LASV entry inh: inconclusive; HCMV inh: -99*

How did CCOc1ccc(NC(=O)c2ccc(F)c(S(=O)(=O)N(CC)Cc3ccccc3)c2)cc1 do in these assays?
FMDV inh: inconclusive; LASV entry inh: inconclusive; HCMV inh: -97*

How did Cc1cc(NC(=O)NC(=O)c2ccccc2NC(=O)CN(C)C)ccc1Oc1ncc(Br)cn1 do in these assays?
Marburg entry inh: inconclusive; FMDV inh: 0%; LASV entry inh: inconclusive; HCMV inh: -24

What do the screens show for `CCCc1c(C(=O)N/N=C(\C)c2ccccn2)nnn1-c1nonc1N`?
FMDV inh: -22%; HCMV inh: -98*

How did CCOC(=O)c1ccc(N2C(=O)c3[nH]nc(-c4ccc(C)cc4)c3C2c2cccc(F)c2)cc1 (centres undefined) do in these assays?
Marburg entry inh: inconclusive; FMDV inh: inconclusive; LASV entry inh: inconclusive; HCMV inh: -99*

What do the screens show for `C=CCN1C(=O)CSC1=Nc1cccc(O)c1`?
Marburg entry inh: 12%; FMDV inh: -4%; LASV entry inh: -10%; HCMV inh: 7

Results for CC(=O)OCC#CCSc1nc2ccccc2n1C ?
Marburg entry inh: -2%; FMDV inh: 0%; LASV entry inh: -1%; HCMV inh: 51

Results for COc1cccc(OCC(=O)NNC(=O)c2ccc3ccccc3c2O)c1 ?
FMDV inh: -3%; HCMV inh: 43

How did CCOC(=O)N(C)c1c(CC)nc2c(OCc3ccc(OC(F)F)cc3)cccn12 do in these assays?
FMDV inh: -21%; HCMV inh: -7

How did Cc1nnc(SCc2c(Cl)cccc2Cl)s1 do in these assays?
Marburg entry inh: 19%[46.1 µM]; FMDV inh: 5%; LASV entry inh: 3%; HCMV inh: 17

How did O=C(CCCc1nc(-c2ccc(Cl)cc2)no1)Nc1cccnc1 do in these assays?
Marburg entry inh: -49%; FMDV inh: inconclusive; LASV entry inh: inconclusive; HCMV inh: -72*

How did CCc1cc(C(=O)OC)c(N2C(=O)C3C4C=CC(C4)C3C2=O)s1 (centres undefined) do in these assays?
Marburg entry inh: -15%; FMDV inh: 3%; LASV entry inh: 29%[14.3 µM]; HCMV inh: 29

Results for OC(CCN1CCCC1)(c1ccccc1)C1CCCCC1 (centres undefined) ?
Marburg entry inh: inconclusive; FMDV inh: 0%; LASV entry inh: inconclusive; HCMV inh: -60*
